Results from PubChem BioAssay AID1159580 (chemical genetic matrix, 2015).
Where “and” joins values, the source holds several entries; their conditions need not be identical. Equal values may be shown once. Among all 5,500 compounds or so, about 2,000 (36%) were called active. Roughly 18% stayed inconclusive and do not appear here. Rule as the data show it: active = normalized growth mostly below about 0.91 (no sharp cut-off); inconclusive = no clear call, values can overlap the other calls; inactive = mostly above about 0.92. The list shows a part of the results.

Assay: chemical genetic growth profiling, strain panel (AID 1159580);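 also: tested at 20 µM; growth read once vehicle control cultures reached saturation at 30 °C; 1 = growth at the plate median or of vehicle wells; lower values mean less growth of the strain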
Conditions: S. cerevisiae deletion strains, growth OD

Structure (SMILES): O=c1oc2c(O)c(O)cc3c(=O)oc4c(O)c(O)cc1c4c23
- normalized growth (locus YAL013W, strain DEP1, stronger effect = lower value): 0.55 (active)
- normalized growth (locus YAL021C, strain ccr4, stronger effect = lower value): 0.352 (active)
- normalized growth (locus YAL026C, strain drs2, stronger effect = lower value): 0.545 (active)
- normalized growth (locus YAL030W, strain snc1, stronger effect = lower value): 0.817 (active)
- normalized growth (locus YBL061C, strain skt5, stronger effect = lower value): 0.591 (active)
- normalized growth (locus YBR009C, strain hhf1, stronger effect = lower value): 0.754 (active)
- normalized growth (locus YBR021W, strain FUR4, stronger effect = lower value): 0.907 (inactive)
- normalized growth (locus YBR023C, strain chs3, stronger effect = lower value): 0.533 (active)
- normalized growth (locus YBR171W, strain sec66, stronger effect = lower value): 0.938 (inactive)
- normalized growth (locus YBR229C, strain ROT2, stronger effect = lower value): 0.903 (active)
- normalized growth (locus YBR231C, strain swc5, stronger effect = lower value): 0.53 (active)
- normalized growth (locus YBR279W, strain paf1, stronger effect = lower value): 0.699 (active)
- normalized growth (locus YCL011C, strain gbp2, stronger effect = lower value): 0.745 (active)
- normalized growth (locus YCL016C, strain dcc1, stronger effect = lower value): 0.722 (active)
- normalized growth (locus YCL029C, strain bik1, stronger effect = lower value): 0.502 (active)
- normalized growth (locus YCL061C, strain MRC1, stronger effect = lower value): 0.84 (active)
- normalized growth (locus YCL069W, strain vba3, stronger effect = lower value): 0.855 (active)
- normalized growth (locus YCR088W, strain abp1, stronger effect = lower value): 0.895 (active)
- normalized growth (locus YDL005C, strain med2, stronger effect = lower value): 0.986 (inactive)
- normalized growth (locus YDL035C, strain GPR1, stronger effect = lower value): 0.681 (active)
- normalized growth (locus YDL040C, strain nat1, stronger effect = lower value): 0.868 (active)
- normalized growth (locus YDL074C, strain BRE1, stronger effect = lower value): 0.541 (active)
- normalized growth (locus YDL101C, strain DUN1, stronger effect = lower value): 0.598 (active)
- normalized growth (locus YDL185W, strain tfp1, stronger effect = lower value): 0.835 (active)
- normalized growth (locus YDL192W, strain arf1, stronger effect = lower value): 0.558 (active)
- normalized growth (locus YDR001C, strain nth1, stronger effect = lower value): 0.96 (inactive)
- normalized growth (locus YDR069C, strain doa4, stronger effect = lower value): 0.521 (active)
- normalized growth (locus YDR101C, strain arx1, stronger effect = lower value): 0.749 (active)
- normalized growth (locus YDR137W, strain rgp1, stronger effect = lower value): 0.496 (active)
- normalized growth (locus YDR150W, strain NUM1, stronger effect = lower value): 0.778 (active)
- normalized growth (locus YDR159W, strain sac3, stronger effect = lower value): 0.738 (active)
- normalized growth (locus YDR162C, strain NBP2, stronger effect = lower value): 0.661 (active)
- normalized growth (locus YDR195W, strain ref2): 0.876 (inactive)
- normalized growth (locus YDR297W, strain sur2, stronger effect = lower value): 0.746 (active)
- normalized growth (locus YDR318W, strain mcm21, stronger effect = lower value): 0.651 (active)
- normalized growth (locus YDR334W, strain swr1, stronger effect = lower value): 0.574 (active)
- normalized growth (locus YDR335W, strain msn5, stronger effect = lower value): 0.784 (active)
- normalized growth (locus YDR388W, stronger effect = lower value): 0.538 (active)
- normalized growth (locus YDR392W, strain spt3, stronger effect = lower value): 0.695 (active)
- normalized growth (locus YDR502C, strain sam2, stronger effect = lower value): 0.561 (active)
- normalized growth (locus YEL003W, strain gim4, stronger effect = lower value): 0.697 (active)
- normalized growth (locus YEL037C, strain rad23, stronger effect = lower value): 0.767 (active)
- normalized growth (locus YEL061C, strain CIN8 (second series), stronger effect = lower value): 0.917 (inactive)
- normalized growth (locus YEL061C, strain CIN8, stronger effect = lower value): 0.753 (active)
- normalized growth (locus YER015W, strain faa2, stronger effect = lower value): 0.583 (active)
- normalized growth (locus YER016W, strain bim1, stronger effect = lower value): 0.818 (active)
- normalized growth (locus YER110C, stronger effect = lower value): 0.971 (inactive)
- normalized growth (locus YER111C, strain swi4, stronger effect = lower value): 0.436 (active)
- normalized growth (locus YER155C, strain BEM2 (second series), stronger effect = lower value): 0.745 (active)
- normalized growth (locus YER155C, strain BEM2, stronger effect = lower value): 0.74 (active)
- normalized growth (locus YER167W, strain BCK2, stronger effect = lower value): 0.799 (active)
- normalized growth (locus YFR010W, strain ubp6, stronger effect = lower value): 0.713 (active)
- normalized growth (locus YGL078C, strain dbp3, stronger effect = lower value): 0.976 (inactive)
- normalized growth (locus YGL086W, strain mad1, stronger effect = lower value): 0.583 (active)
- normalized growth (locus YGL167C, strain pmr1, stronger effect = lower value): 0.653 (active)
- normalized growth (locus YGL173C, strain kem1, stronger effect = lower value): 0.417 (active)
- normalized growth (locus YGL227W, strain vid30, stronger effect = lower value): 1 (inactive)
- normalized growth (locus YGL240W, strain doc1, stronger effect = lower value): 0.923 (inactive)
- normalized growth (locus YGL248W, strain PDE1, stronger effect = lower value): 0.649 (active)
- normalized growth (locus YGL253W, strain hxk2, stronger effect = lower value): 0.768 (active)
- normalized growth (locus YGR078C, strain PAC10, stronger effect = lower value): 0.616 (active)
- normalized growth (locus YGR135W, strain pre9, stronger effect = lower value): 0.559 (active)
- normalized growth (locus YGR252W, strain gcn5, stronger effect = lower value): 0.588 (active)
- normalized growth (locus YHR013C, strain ard1, stronger effect = lower value): 0.563 (active)
- normalized growth (locus YHR027C, strain rpn1, stronger effect = lower value): 0.539 (active)
- normalized growth (locus YHR030C, strain SLT2, stronger effect = lower value): 0.41 (active) and 0.994 (inactive)
- normalized growth (locus YHR079C, strain IRE1 (second series), stronger effect = lower value): 0.824 (active)
- normalized growth (locus YHR079C, strain IRE1, stronger effect = lower value): 0.978 (inactive)
- normalized growth (locus YHR094C, strain hxt1, stronger effect = lower value): 0.964 (inactive)
- normalized growth (locus YHR129C, strain ARP1, stronger effect = lower value): 0.603 (active)
- normalized growth (locus YHR142W, strain chs7, stronger effect = lower value): 0.563 (active)
- normalized growth (locus YHR200W, strain rpn10, stronger effect = lower value): 0.712 (active)
- normalized growth (locus YIL066C, strain RNR3, stronger effect = lower value): 0.669 (active)
- normalized growth (locus YIL073C, strain SPO22, stronger effect = lower value): 0.546 (active)
- normalized growth (locus YIL125W, strain kgd1, stronger effect = lower value): 0.956 (inactive)
- normalized growth (locus YIR030C, strain dcg1, stronger effect = lower value): 0.776 (active)
- normalized growth (locus YJL092W, strain hpr5, stronger effect = lower value): 0.861 (active)
- normalized growth (locus YJL095W, strain BCK1 (second series), stronger effect = lower value): 0.675 (active)
- normalized growth (locus YJL095W, strain BCK1, stronger effect = lower value): 0.28 (active) and 0.983 (inactive)
- normalized growth (locus YJL115W, strain asf1, stronger effect = lower value): 0.912 (inactive)
- normalized growth (locus YJL129C, strain trk1, stronger effect = lower value): 0.898 (inactive)
- normalized growth (locus YJL134W, strain LCB3, stronger effect = lower value): 0.823 (active)
- normalized growth (locus YJL154C, strain vps35, stronger effect = lower value): 0.864 (active)
- normalized growth (locus YJL164C, strain tpk1, stronger effect = lower value): 0.679 (active)
- normalized growth (locus YJL166W, strain qcr8, stronger effect = lower value): 0.73 (active)
- normalized growth (locus YJL168C, strain set2, stronger effect = lower value): 0.898 (active)
- normalized growth (locus YJL187C, strain SWE1 (second series), stronger effect = lower value): 0.493 (active)
- normalized growth (locus YJL187C, strain SWE1, stronger effect = lower value): 0.742 (active)
- normalized growth (locus YJR043C, strain POL32, stronger effect = lower value): 0.596 (active)
- normalized growth (locus YJR066W, strain TOR1, stronger effect = lower value): 0.974 (inactive)
